From PubChem BioAssay
KDM5B inh: inhibitors of human KDM5B histone demethylase; hit rate 2.6% among 220,000; Potency, µM (doses to about 57.7 µM), hits mostly inhibitors; AID 1347165; KDM5B demethylase, FDH-coupled NADH fluorescence (FDH is formaldehyde dehydrogenase); Q9UGL1; active = well fitted inhibition curve with a large enough effect; note: 0% is about no effect; nearly all actives have a fitted effect of over 70% in size
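Coupled FDH/NAD⁺ fluorescence readout. KDM5BΔAP 200 nM final; compound titration, 10 min RT preincubation; substrate mix 12.5 µM H3K4me3, 25 µM 2-OG, 50 µM Fe(II), 100 µM ascorbate, 0.25 mM NAD⁺, 0.25 U/mL FDH; ΔRFU over 30 min.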
* marks the source's active call; other numbers are inactive results; i = inactive. The full list was thinned out, with hits kept by preference. Potency is the fitted concentration of half-maximal effect.

SMILES	KDM5B inh
COc1ccc(Cc2nc3nccc(-c4ccncc4)n3n2)cc1	i
COC(=O)[C@@H]1CCCN1c1ccc(-c2nc(-c3ccccc3F)no2)cn1	25µM*
O=C(O)CNS(=O)(=O)c1cc(C(=O)O)ccc1Cl	i
COc1ccc(-n2nnc3c(N4CCN(C(=O)Cc5cccs5)CC4)ncnc32)cc1	i
CCCC(C)NC(=O)Cc1c(C)[nH]c2ccc(F)cc12 (stereo not drawn)	i
O=C(O)c1ccc(/C=C/C(=O)c2ccccc2Cl)cc1	i
O=C(CSc1nc2nc[nH]c2c(=O)[nH]1)NCc1ccccc1	i
CC(NC(=O)C1CCN(c2cc(C(F)(F)F)ncn2)CC1)c1ccc(F)cc1 (stereo not drawn)	i
COc1cc(OC)cc(-c2nn3c(CN4CCCCC4)nnc3s2)c1	i
CCC(C)Cc1c(C)sc2nc(CNc3ccccc3)[nH]c(=O)c12 (stereo not drawn)	i
CCCNc1nc2c(c(=O)n(C)c(=O)n2C)n1CC	i
O=C(O)c1ccc(C(F)(F)F)cn1	i
CCOc1nc(-c2ccc(C)cc2)ccc1-c1noc(-c2ccccc2F)n1	i
CCOc1ccc(-c2cc3c(=O)n(CCNC(=O)c4ccc(C#N)cc4)ccn3n2)cc1	20µM*
C=CCNC(=O)c1c[nH]c2cccnc12	126µM*
Cc1cc(C)cc(NC(=O)Cn2c(-c3ccccc3)nc(C)c(CCO)c2=O)c1	i
CC(C)(Oc1ccc(Cl)cc1)C(=O)Nc1cc(C(C)(C)C)no1	i
CCOCCCNCc1ccc(Cl)cc1Cl	i
COc1ccccc1CC(=O)N1CCCc2ncc(C(=O)NCc3cccc(Cl)c3)cc21	i
N#Cc1cccc(CN2CCC[C@H]2c2nc(-c3ccc(OC4CCCCC4)nc3)no2)c1	i
COc1cccc(/C=C(\C#N)C(=O)Nc2ccccc2C(=O)O)c1OC	i
Cc1ccc2c(CN(Cc3cccs3)C(C)C)cc(=O)oc2c1	i
O=C(NCc1nnc2n1C(C(=O)O)CC2)c1ccc(F)cc1 (stereo not drawn)	45µM*
COC(=O)CNC(=O)C1CCc2nnc(CNC(=O)c3ccccc3)n21 (stereo not drawn)	i
CCCCCC(C)NC(=O)Nc1cc(C(F)(F)F)ccc1Cl (stereo not drawn)	i
SMILES	KDM5B inh
CC(=O)N1CCn2cc(C(=O)Nc3ccc(Cl)cc3Cl)nc2C1	i
CCOC(=O)CSc1nc2c(c(=O)n(C)c(=O)n2C)n1Cc1ccc(C)cc1	i
COc1ccc(/C=C/c2nc3ccccc3o2)c(OC)c1OC	i
CCc1cccc(C)c1NC(=O)c1nn(Cc2ccccc2)c(=O)c2ccccc12	i
CCOC(=O)C1CCN(C(=O)COC(=O)c2cn(-c3ccccc3)nc2-c2ccccc2)CC1	i
COc1cc(CN2CCC(C)(NC(C)=O)CC2)cc(Nc2ccccc2)c1	i
O=C(c1ccccc1F)N1CCC(c2nc(C3CCOCC3)no2)C1 (stereo not drawn)	i
Cc1cnc2c(S(=O)(=O)N3CCC(NS(=O)(=O)c4ccccc4)CC3)cccc2c1	i
Cc1ccc(C(=O)N[C@H]2C[C@@H](c3nc(-c4ccc5c(c4)OCO5)no3)N(C)C2)cc1	i
CN(C)c1ccc(-c2noc([C@@H]3CCCN3CC3CCCCC3)n2)cn1	40µM*
O=C(NCc1ccccn1)C(=O)N1CCN(C(=O)c2cc3ccccc3[nH]2)CC1	i
Cc1ccc(S(=O)(=O)N(CC(=O)NCCO)Cc2c(F)cccc2Cl)cc1	i
O=C(O)C(c1c[nH]c2cc(F)ccc12)N1CCN(C2=Nc3ccccc3Oc3ccccc32)CC1 (stereo not drawn)	i
CC1=C(C(=O)OC(C)C)C(c2cccc(F)c2)N2C(CC(=O)NCc3ccco3)=CSC2=N1 (stereo not drawn)	i
O=C(NCC1CC1)c1noc(-c2ccccc2F)n1	20µM*
Cc1ccc(-c2cc3c(=O)n(CCNC(=O)c4cccc(Cl)c4)ccn3n2)cc1C	i
O=C(N1CC23C=CC(CC2CC12CCCCC2)O3)C(F)(F)F (stereo not drawn)	i
CCNc1cc(N2CCC(CCC(=O)N3CCOCC3)CC2)ncn1	i
CCn1c(=O)c2ccnn2c2ccc(C(=O)NCCCOC(C)C)cc21	32µM*
COc1ccc(C(=O)N2CCN(C(=O)Cc3cc(OC)c(OC)c(OC)c3)CC2)cc1	i
CCCn1c(=O)c2ccccc2n(CC(=O)N(CC)c2cccc(C)c2)c1=O	i
COc1ccc(C(=O)Nc2ccc(-c3noc([C@@H]4CCCN4Cc4ccc(C(F)(F)F)cc4)n3)cn2)cc1	28µM*
CN1CCCC2(C1)CN(C)c1ccc(C(=O)NCCOc3ccccc3)cc12 (stereo not drawn)	40µM*
Cc1noc(-c2cccs2)c1C(=O)NC1CCc2ccccc21 (stereo not drawn)	28µM*
Cc1nn(C)c(C)c1Nc1ccc(S(=O)(=O)NC(C)C)cc1[N+](=O)[O-]	i
SMILES	KDM5B inh
COc1ccc(-c2cc3c(=O)n(CCNC(=O)c4cccc(N(C)C)c4)ccn3n2)cc1	35µM*
Cn1c(=O)c2c(ncn2CC(=O)Nc2ccc(Cl)c([N+](=O)[O-])c2)n(C)c1=O	i
CCN1CCN(S(=O)(=O)c2ccc(NC(=O)CCc3ncc(-c4ccc(F)cc4)o3)cc2)CC1	i
CSCC(=O)N[C@H]1CCN2C(=O)c3cc(-c4cccs4)ccc3NC(=O)[C@H]12	35µM*
CN(Cc1cccnc1)C(=O)CCC[C@@H]1[C@H]2CCCN3CCC[C@@H](CN1Cc1cccnc1)[C@@H]23	22µM*
COc1cc(OC)c(C(=O)N2CCC3(CC2)[C@H](O)C[C@@H]3OC)cc1OC	i
N#Cc1ccc(CSc2ccccc2C(=O)Nc2ccc3c(c2)OCCCO3)cc1	i
COc1ccc(NC(=O)Cc2c(C)[nH]n(-c3nc(-c4ccc(Cl)cc4)cs3)c2=O)cc1	i
Fc1ccc(CN2CCNc3cnc(-c4ccccc4)cc3C2)cc1F	35µM*
COc1ccc(/C=C(/CCCC(=O)O)c2nc3ccccc3s2)cc1C	i
Cn1cc(CN2CC3(COCC(=O)N(Cc4cccc(OC(F)(F)F)c4)C3)C2)cn1	i
C#CCNC(=O)c1nc(-c2ccc(F)cc2)c2ccccn12	i
O=C(NC1CCCCCC1)C1CCN(c2cc(C(F)(F)F)ncn2)CC1	i
COc1ccc(S(=O)(=O)NCC2CCC(C(=O)NCC(=O)N3CCc4ccccc4C3)CC2)cc1 (stereo not drawn)	i
O=C(CCC1CCN(c2cc(NC3CC3)ncn2)CC1)Nc1ccccc1	i
O=S(=O)(NCCO)c1ccc(Cl)c2ccccc12	i
c1cnn(-c2ccc(-c3n[nH]c(C4CCOCC4)n3)cc2)c1	i
O=C(Nc1ccccc1C(=O)NCc1cccnc1)c1ccccc1Cl	i
O=C(NC1CCCC1)C1CCCN(C(=O)c2ccc3cc[nH]c3c2)C1 (stereo not drawn)	i
N#C/C(=C/c1ccccc1OCc1ccccc1)c1nc2ccccc2[nH]1	i
O=S(=O)(NC[C@H]1O[C@@H](CO)[C@@H](O)[C@H]1N1CCN(c2ccccn2)CC1)c1ccc(Cl)cc1	28µM*
CN(Cc1ccccc1)C(=O)C[C@@H]1CCNC[C@@H]1Cc1cc(COc2ccccc2)on1	i
CCOC(=O)C(C(C)=O)=C1SCCS1	i
NC(CO)c1cccc2ccccc12 (stereo not drawn)	i
O=C1CC2(CCN(Cc3ccccc3)CC2)Oc2ccccc21	35µM*
C=CCc1ccccc1OCCN(C)Cc1ncnn1CC	i
